Screen size: about 340,000 compounds; about 6,900 (2%) were called active. This excerpt belongs to a sample that is enriched for actives. A number with no mark means an inactive call. Rule as the data show it: active = inhibition above about 30%; inactive = below that, where a call was filed.

D(2) dopamine receptor (Homo sapiens), sequence (P14416 whole entry, looked up): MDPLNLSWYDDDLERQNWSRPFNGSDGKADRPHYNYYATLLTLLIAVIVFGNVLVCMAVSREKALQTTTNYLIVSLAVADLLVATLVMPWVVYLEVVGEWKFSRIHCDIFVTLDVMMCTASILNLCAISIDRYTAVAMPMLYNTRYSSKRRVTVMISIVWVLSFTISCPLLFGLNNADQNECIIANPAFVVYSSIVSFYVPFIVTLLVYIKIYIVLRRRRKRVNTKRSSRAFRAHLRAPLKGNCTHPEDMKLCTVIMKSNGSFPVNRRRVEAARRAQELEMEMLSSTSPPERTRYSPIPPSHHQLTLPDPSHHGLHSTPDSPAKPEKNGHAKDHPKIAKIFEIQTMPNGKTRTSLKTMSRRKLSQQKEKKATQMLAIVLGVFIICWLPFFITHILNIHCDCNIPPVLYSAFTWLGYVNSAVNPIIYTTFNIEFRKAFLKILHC

The experiment concerns the target D(2) dopamine receptor (Homo sapiens) (UniProt P14416). The experiment is described as follows: HTS Assay for Allosteric Antagonists of the Human D2 Dopamine Receptor: Primary Screen for Antagonists. Also: 0% is about no effect. Conditions: HEK293 TREx D2 cells, calcium flux, dopamine EC80; at 10 µM; active compounds read high. The method, boiled down:
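Cells plated overnight at 30 C with tetracycline; no-wash calcium dye, 30–90 min RT; 10 s baseline; compound pinned; 180 s read; EC80 dopamine added; another 180 s read.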
`CCOC(=O)c1nnn(-c2nonc2OC)c1-c1ccccc1`: the inhibition is 1.66%. On to `CC1CN(C(=O)CCC(=O)NC2CCN(Cc3ccccc3)CC2)c2ccccc2O1` (configuration not stated), for which the inhibition was -8.98%. Next, `COc1ccc(CN2CCN(Cc3cn(C)nc3-c3ccccc3)CC2CCO)c(C)c1C` (configuration not stated): 33.2% (active). On to `C[C@H]1[C@H]2c3nc4ccccc4n3C[C@H]1ON2C1CCCCC1`, for which the inhibition was 31% (active). The value for `O=C(/C=C/c1ccccc1[N+](=O)[O-])OCC(=O)N1CCCC1` was 4.52%; that for `O=C(COC(=O)c1cccc(Cl)c1)NC1CCCCCCC1` was 4.87%; that for `Cc1cc(C)c(C#N)c(SCC(=O)N(CC(C)C)C2CCS(=O)(=O)C2)n1` (configuration not stated) was 6.67%. Turning to `COc1ccc(CNC(=O)C(=O)N2CCC3(CC2)OCCN3S(=O)(=O)c2ccc(C)cc2)cc1`, the inhibition was -3.99%. On to `CCOc1ncccc1C(=O)OCC(=O)c1c[nH]c2ccccc12`, for which the inhibition was 12.3%. On to `Cc1cc(=O)oc2c3c(cc(OCC(=O)N[C@H](C(=O)O)c4ccccc4)c12)OC(C)(C)CC3`, for which the inhibition was 3.15%.

Consider `O=C(Nc1ncccc1O)c1ccc(S(=O)(=O)N2CCCC2)cc1`, for which the inhibition is -6.12%. Take `COc1ccccc1N1CCN(C(=O)c2c(-c3c(Cl)cccc3Cl)noc2C)CC1`: the inhibition was 40% (active). Turning to `COc1ccc(Cc2nnc(NC(=O)c3ccc(OC)cc3OC)s2)cc1`, the inhibition is 2.14%. Next, `Cc1ccc(COC(=O)CN2C(=O)NC3(CCCC3)C2=O)cc1`: -1.94%. For `COc1ccccc1NC(=O)COc1ccc(C(=O)OCC(=O)N(C(C)C)C(C)C)cc1OC`, the inhibition is 11.9%. As for `O=C(CN1CCN(c2ccc(F)cc2)CC1)Nc1ccccc1`, the inhibition is -19.8%.

Regarding `CC1CN(CC(=O)NC(C)c2ccccc2)CC(C)O1` (configuration not stated), the inhibition is 5.75%. Take `CN(C)C(=O)c1ccc(NC(=O)COC(=O)c2cc3c(s2)CCCCC3)cc1`: the inhibition was -7.26%. Consider `COc1ccccc1CNC(=O)COC(=O)CNS(=O)(=O)c1ccc(NC(C)=O)cc1`, for which the inhibition was 4.15%. As to `COCc1c(C(=O)OCC(=O)Nc2ccc(OC(F)F)cc2)oc2ccccc12`, the inhibition was -10.8%. As to `COc1cccc(OCc2cc(C(=O)N3CCN(C(=O)c4ccco4)CC3)no2)c1`, the inhibition was -3.13%.

Consider `COc1ccccc1CNC(=O)c1ccc(CS(=O)(=O)c2ccccc2)o1`, for which the inhibition was 22.7%. As to `COCCNC(=O)C1CCN(C(=O)C2CC(=O)N(c3ccc(C)cc3)C2)CC1` (configuration not stated), the inhibition was 30% (active). In the case of `c1cnc(N2CCN(c3ccc4ccccc4n3)CC2)nc1`, the inhibition was -7.91%.

`C[C@H](OC(=O)n1ccnc1)[C@@H]1O[C@@]2(C)CCC[C@@H]1O2`: the inhibition was -7.72%. As to `Cc1c(C(=O)Nc2ccccn2)oc2ccc(Br)cc12`, the inhibition is -19.8%. Turning to `COc1ccc(Cn2c(=S)[nH]c3cc(C(=O)N4CCCCC4)ccc3c2=O)cc1`, the inhibition was -3.83%. As for `CC(=O)Nc1ccc(NC(=O)C(NS(=O)(=O)c2ccc3c(c2)OCCO3)C(C)C)cc1` (configuration not stated), the inhibition was -6.92%. Take `O=S(=O)(NCCCCCCNS(=O)(=O)c1c(F)cccc1F)c1ccc2c(c1)OCCO2`: the inhibition is -4.68%. For `Cc1cc(C)n(-c2nnc(C)n2NC(=O)c2cccc(Cl)c2)n1`, the inhibition was 46.8% (active). Next, `N#CCCN(C(=O)COC(=O)C1CCN(c2ccc(C(F)(F)F)cn2)CC1)c1ccc(F)cc1`: 5.59%; `CCC(c1nnc(SCC(=O)NNC(=O)c2ccccc2)n1Cc1ccccc1)N(C)C` (configuration not stated): -24.9%; `Cc1nn(Cc2ccccc2)c(C)c1C(=O)NCCCN1CCCC1=O`: 0.482%.

Consider `O=C(NCC1COc2ccccc2O1)C1(c2ccccc2)CCCC1` (configuration not stated), for which the inhibition is 2.24%. Next, `CNCC(O)c1ccc(O)c(O)c1` (configuration not stated): 84.7% (active); `COc1ccccc1N1CC(C(=O)NCCN2C(=O)S/C(=C\c3cccnc3)C2=O)CC1=O` (configuration not stated): 4.67%; `O=C(COC(=O)c1cc(S(=O)(=O)N2CCOCC2)ccc1Cl)NCCc1ccccc1`: -3.61%. Consider `CCCc1ccc(C(=O)COC(=O)CN2C(=O)NC3(CCCCC3C)C2=O)cc1` (configuration not stated), for which the inhibition is -19.2%. Consider `Cn1c(N)c(C(=O)COC(=O)/C=C/c2cccc(C(F)(F)F)c2)c(=O)n(C)c1=O`, for which the inhibition was -16.8%. The value for `CC(CCc1ccccc1)NC(=O)c1cnc(Cl)c(Cl)c1` (configuration not stated) was 43.2% (active); that for `C#CCOCCOCCOCCNc1nc(N2CCN(C(=O)CCCCCCCCCCNC(=O)[C@H]([C@@H](C)CC)n3cc(CCCCN=C(N)N)nn3)CC2)nc(N2CCN(C(=O)CCCCCCCCCCNC(=O)[C@H](CO)n3cc(CCCSC)nn3)CC2)n1` was 1.17%.

As to `CCn1c(C)c(C)c2cc(C(=O)N3CCN(c4cccc(C)c4C)CC3)ccc21`, the inhibition is 35.7% (active). As for `COCC(=O)Nc1c(C(=O)N2CCCC2)oc2ccccc12`, the inhibition is -20%. In the case of `CC(OC(=O)CN1C(=O)c2ccccc2C1=O)C(=O)c1ccccc1` (configuration not stated), the inhibition was 10.6%. Turning to `CN(Cc1ccccc1F)C(=O)C(Cc1ccccc1)NC(=O)c1ccccc1` (configuration not stated), the inhibition is -5.32%. As to `CC1CCCC(NC(=O)c2cc(-c3ccncc3)nc3ccccc23)C1C` (configuration not stated), the inhibition is -1.15%. With `c1ccc2c(c1)OCC(CNc1ncnc3nc[nH]c13)O2` (configuration not stated), the inhibition was -3.03%. On to `CCN(CC)S(=O)(=O)c1ccc(CNC(=O)CN2C(=O)NC3(CCc4ccccc43)C2=O)cc1` (configuration not stated), for which the inhibition is -6.28%. With `CC1CN(c2nc(Nc3ccccc3)nc(N)c2[N+](=O)[O-])CC(C)O1` (configuration not stated), the inhibition was 13.4%. The value for `Cc1nc(SCC(=O)NC2CCCCC2C)c(C#N)c(C)c1C` (configuration not stated) was -2.83%; that for `CCOc1ccc(NC(=O)Nc2cc(C)on2)cc1` was -12.8%. For `CCN(CC)CCCNC(=O)c1ccc2c(=O)n(Cc3ccc4c(c3)OCO4)c(=S)[nH]c2c1`, the inhibition was 16.5%. Next, `O=C(c1ccco1)N1CCN(Cc2cccc(C(F)(F)F)c2)CC1`: 77.1% (active); `CC(=O)c1c(C)c[nH]c1C`: 31.1% (active).

Consider `O=C(Nc1ccccc1)Nc1nc2ccccc2s1`, for which the inhibition is 38.1% (active). With `O=C(OCC(=O)N1CCCCCC1)c1cnc(Cl)c(Cl)c1`, the inhibition was -0.916%. For `COc1ccc([C@H]2CC(=O)C=C(c3ccc(OC(F)(F)F)cc3)C2)cc1OC`, the inhibition was 10.4%.

Take `CC1CCN(c2ccc([N+](=O)[O-])c(SCCO)c2)CC1`: the inhibition is -11.8%. With `NS(=O)(=O)c1cc(C(=O)OCC(=O)NNC(=O)c2ccccc2)ccc1Cl`, the inhibition was 2.99%. For `CCN(CC)S(=O)(=O)c1ccc(OC)c(NC(=O)CCc2c(C)noc2C)c1`, the inhibition is 5.64%. Turning to `Cc1ccc2nc(NC(=O)CSc3nc(=O)n(CCCN(C)C)c4c3CCC4)sc2c1`, the inhibition was 7.56%.

Take `CN1C(C(=O)NCC2CC2)CC2Cn3c(nc4ccccc43)C21` (configuration not stated): the inhibition is 6.56%. With `CCOC(=O)c1ccc(NC(=O)C2CC(=O)N(c3ccc4c(c3)OCCO4)C2)cc1` (configuration not stated), the inhibition is 6.09%. Turning to `CN(C(=O)COC(=O)c1ccc(Br)o1)c1c(N)n(Cc2ccccc2)c(=O)[nH]c1=O`, the inhibition was 1.2%.

Take `Cc1ccc(CNC(=O)COc2ccc(S(=O)(=O)NC(C)C)cc2)cc1`: the inhibition is 6.5%.

As to `CC(=O)Oc1ccccc1C(=O)Nc1ncc([N+](=O)[O-])s1`, the inhibition was 35% (active). On to `O=C(O)c1ccccc1C(=O)Nc1ccccc1[N+](=O)[O-]`, for which the inhibition is 7.04%.

Take `O=C(C[n+]1ccc2c(c1)nnn2-c1ccccc1)c1ccc(Cl)cc1`: the inhibition was 35.8% (active).

For the compound `O=C(CN1CCN(C(=O)c2ccco2)CC1)Nc1ccc(Cl)c(C(F)(F)F)c1`, the inhibition is 0.954%. With `O=C(COC(=O)c1ccccc1SCC(=O)NC1CCCCC1)NC1CCCCC1`, the inhibition was -0.864%. The value for `CCN(CC(=O)Nc1ccccc1C(=O)NC1CC1)Cc1cccs1` was 0.568%; that for `COc1ccc(CNC(=O)C(NS(=O)(=O)c2cccc3nsnc23)C(C)C)cc1` (configuration not stated) was 7.26%; that for `COc1cc(NC(=O)NCC2CCN(Cc3ccc(C)cc3)CC2)cc(OC)c1OC` was 33.3% (active).

On to `CC(=O)C1=C(C)NC(=O)NC1c1cc(Br)ccc1OCC#N` (configuration not stated), for which the inhibition was -0.972%.

For the compound `COc1ccccc1C(=O)Nc1ccc(OCC(=O)N2CCCCC2)cc1`, the inhibition was -21.7%. For `CCCN(C(=O)c1nc2nccc(C)n2n1)c1c(N)n(Cc2ccccc2)c(=O)[nH]c1=O`, the inhibition is 13.1%. As to `CCC(CC)C(=O)N1CCN(c2cccc(C)c2C)CC1`, the inhibition is -16.7%.

As for `CC(=O)N(CC1CCCO1)C1(C(=O)NC2CCCC2)CCCCC1` (configuration not stated), the inhibition was -1.19%.

Consider `O=C(c1ccco1)N1CCN(CCOc2ccccc2)CC1`, for which the inhibition is 61.7% (active). In the case of `Cc1c(CC(=O)N2CCN(C(=O)C3COc4ccccc4O3)CC2)c(=O)oc2c(O)c(O)ccc12` (configuration not stated), the inhibition is 60% (active). As for `Cc1nc2ccccc2c(=O)n1NC(=O)c1ccccc1`, the inhibition is -7.6%. Turning to `Cc1cc(NC(=O)COc2ccc([N+](=O)[O-])cc2)no1`, the inhibition is -5.38%. Next, `Cc1ccc(C(CC(=O)O)NC(=O)c2ccc(S(=O)(=O)N3CCCC3)cc2)cc1` (configuration not stated): 8.12%; `Cc1nnc(SC(C)C(=O)Nc2ccc(S(=O)(=O)NC3CCCCC3)cc2)s1` (configuration not stated): 61.3% (active). For the compound `CCCCn1nc(C(=O)Nc2cccc(C(=O)NC3CC3)c2)c2ccccc2c1=O`, the inhibition is -27.4%. As to `OC(COc1cccc2ccccc12)CN1CCN(c2ccccn2)CC1` (configuration not stated), the inhibition is 75.1% (active).

Consider `CCc1ccc(S(=O)(=O)Nc2cc3c(cc2N2CCCCC2)n(C)c(=O)c(=O)n3C)cc1`, for which the inhibition is 4.98%. With `Cc1noc(C)c1COc1ccccc1C(=O)N(C)CC(=O)Nc1cccc(F)c1`, the inhibition was 6.3%. Take `CC(C)CN(C(=O)CSc1nncn1C)C1CCS(=O)(=O)C1` (configuration not stated): the inhibition was -28.1%. As to `COc1cccc2[nH]c(C(=O)NCCc3ccccc3)cc12`, the inhibition is -14.1%. As to `C#CCOCCOCCOCCNc1nc(N2CCN(C(=O)CCCCCCCCCCNC(=O)Cn3cc(CCCCCN)nn3)CC2)nc(N2CCN(C(=O)CCCCCCCCCCNC(=O)[C@H](CO)n3cc(CCCSC)nn3)CC2)n1`, the inhibition was 1.73%.

On to `CCN(CC(=O)NCc1ccc(Cl)cc1)C(=O)CSc1ccccc1`, for which the inhibition was -4.45%.
